# Source: PubChem BioAssay (EPA / NIEHS)
# Activity calls are given as the source filed them. Rule for the calls: active = hit-call score of the fitted dose curve at least 0.9, where 1 is the maximum; inactive = score below 0.9.
# How the values were obtained:
# [1] = Tanguay_ZF_120hpf_MORT: Oregon State University Tanguay Lab 120 Hour Post-fertilization zebrafish Assay for Mortality (AID 2284399)
# Outline: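 Mortality, recorded present/absent via brightfield imaging at 24 and 120 hpf, in 5D zebrafish embryos exposed statically from 6 hpf after pronase chorion removal. Exposure at 28C, 0.64% DMSO vehicle, DMSO baseline.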
# [2] = Tanguay_ZF_120hpf_EDEM: Oregon State University Tanguay Lab 120 Hour Post-fertilization zebrafish Assay for Edema Malformation (AID 2284400)
# Outline: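 Edema recorded as a binary endpoint under brightfield at 120 hpf, excluding embryos that died. Exposure was static, sealed, 28C, from 6 hpf in dechorionated wild-type larvae, final DMSO 0.64%, DMSO as baseline.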
# [3] = Tanguay_ZF_120hpf_BRN: Oregon State University Tanguay Lab 120 Hour Post-fertilization zebrafish Assay for Brain Region Malformation (AID 2284402)
# Outline: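 Binary brightfield scoring of brain malformation at 120 hpf in 5D wild-type larvae, chorion removed with pronase at 4 hpf. Static exposure began at 6 hpf, 28C, sealed plates, DMSO 0.64% (vol/vol) as vehicle baseline.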
# [4] = Tanguay_ZF_120hpf_TCHR: Oregon State University Tanguay Lab 120 Hour Post-fertilization zebrafish Assay for Touch Responsive (AID 2284403)
# Outline: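 Binary touch-response calls are made at 120 hpf in 5D wild-type zebrafish larvae. These larvae were dechorionated with pronase and exposed singly from 6 hpf in sealed, dark plates at 28 °C with 0.64% DMSO final; dead embryos are excluded.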
# [5] = Tanguay_ZF_120hpf_ANY: Oregon State University Tanguay Lab 120 Hour Post-fertilization zebrafish Assay for Any Mortality and Malformation (AID 2284404)
# Outline: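 Dechorionated Tropical 5D wild-type embryos, one per well from 6 hpf, static exposure in sealed, dark plates at 28C until 120 hpf, 0.64% DMSO final. Brightfield scoring of mortality and malformations as binary presence/absence, pooling 13 morphology endpoints.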
# [6] = CCTE_Padilla_ZF_Score.Edema: CCTE's 144 Hour Post-fertilization zebrafish Assay Score for Edema Malformation, Padilla Lab (AID 2284406)
# Outline: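 Edema scored at 6 dpf by two blinded observers under a stereo microscope, in single outbred wild-type larvae exposed from 6-8 hpf in sealed wells (Hanks', 26C, 14:10 h light) and chemical-free after a 5 dpf rinse.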
# [7] = CCTE_Padilla_ZF_Score.Spine: CCTE's 144 Hour Post-fertilization zebrafish Assay Score for Spine Malformation, Padilla Lab (AID 2284407)
# Outline: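 Spine malformation scored at 6 dpf by two independent blinded observers under stereomicroscope, after static sealed exposure from 6–8 hpf at 26C in Hanks' solution with rinse on 5 dpf. Positive-direction fit against DMSO control.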
# [8] = CCTE_Padilla_ZF_Score.Swim_bladder: CCTE's 144 Hour Post-fertilization zebrafish Assay Score for Swim Bladder Malformation, Padilla Lab (AID 2284408)
# Outline: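 Swim bladder inflation scored at 6 dpf by two blinded observers under a stereo microscope. Exposure ran from 6–8 hpf in sealed wells of 10% Hanks' at 26C, with rinsing at 5 dpf; DMSO served as baseline.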
# [9] = CCTE_Padilla_ZF_Score.Position: CCTE's 144 Hour Post-fertilization zebrafish Assay Score for Position, Padilla Lab (AID 2284409)
# Outline: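 Wild-type zebrafish embryos (with chorions) exposed singly from 6–8 hpf in sealed wells of Hanks' solution at 26C, rinsed at 5 dpf. At 6 dpf, blinded assessors scored abnormal water-column position by brightfield stereomicroscopy, relative to DMSO.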
# [10] = CCTE_Padilla_ZF_Score.General: CCTE's 144 Hour Post-fertilization zebrafish Assay Score for General Malformation, Padilla Lab (AID 2284411)
# Outline: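 Malformation, death and hatching were scored at 6 dpf by two blinded observers under a stereo microscope. Embryos were dosed singly from 6-8 hpf in sealed plates of 10% Hanks' at 26C and rinsed on 5 dpf; DMSO baseline.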
# [11] = CCTE_Padilla_ZF_Score.Tail: CCTE's 144 Hour Post-fertilization zebrafish Assay Score for Tail Malformation, Padilla Lab (AID 2284414)
# Outline: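 Tail malformations were scored at 6 dpf by two blinded assessors under a stereo microscope. Chorionated embryos had been exposed from 6-8 hpf in sealed wells of 10% Hanks' at 26 C, then rinsed free of chemical at 5 dpf.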
# [12] = CCTE_Padilla_ZF_Score.Blood_pooling: CCTE's 144 Hour Post-fertilization zebrafish Assay Score for Blood Pooling, Padilla Lab (AID 2284415)
# Outline: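 Blood pooling was scored at 6 dpf under a stereo microscope by two blinded assessors, fitted upward against DMSO. Single embryos were dosed at 6–8 hpf in 10% Hanks', kept sealed at 26C (14:10 h cycle) and rinsed at 5 dpf.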
# [13] = CCTE_Padilla_ZF_Score.Any: CCTE's 144 Hour Post-fertilization zebrafish Assay Score for Any Mortality or Malformation, Padilla Lab (AID 2284416)
# Outline: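 Wild-type zebrafish embryos with chorions, one per well in 10% Hanks' from 6–8 hpf, dosed in sealed plates at 26 C, 14:10 h light:dark; rinsed at 5 dpf; blinded scoring at 6 dpf for death or malformation, versus DMSO.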
# [14] = CCTE_Padilla_ZF_Score.Living: CCTE's 144 Hour Post-fertilization zebrafish Assay Score for Viability, Padilla Lab (AID 2284410);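 note: larval death at 6 dpf judged by absent heartbeat or coagulation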
# Outline: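 Mortality at 6 dpf, judged as absent heartbeat or coagulation by two blinded observers, after sealed static exposure beginning at 6–8 hpf at 26C. Larvae were rinsed free of chemical at 5 dpf, and activity was fitted relative to DMSO.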
# [15] = CCTE_Padilla_ZF_Score.Craniofacial: CCTE's 144 Hour Post-fertilization zebrafish Assay Score for Craniofacial Malformation, Padilla Lab (AID 2284405)
# Outline: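 Craniofacial defects were scored at 6 dpf by two blinded observers using stereomicroscopy. Exposure of wild-type embryos began at 6–8 hpf in sealed wells of 10% Hanks' solution at 26C, with chemical removed by rinsing at 5 dpf.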
compound,measurement,setting,value
C=CC(F)(F)C(F)(F)C(F)(F)C(F)(F)C(F)(F)C(F)(F)C(F)(F)C(F)(F)C=C,outcome,[1],inactive
same,outcome,[2],inactive
same,outcome,[3],inactive
same,outcome,[4],inactive
same,AC50,[5],10.3 µM (active)
CC(C)(C)C(=O)CC(=O)C(F)(F)C(F)(F)C(F)(F)F,outcome,[1],inactive
same,outcome,[2],inactive
same,outcome,[3],inactive
same,outcome,[4],inactive
same,outcome,[5],inactive
same,AC50,[6],27.5 µM (active)
same,outcome,[7],inactive
same,AC50,[8],27 µM (active)
same,AC50,[9],29 µM (active)
same,AC50,[10],26.4 µM (active)
same,outcome,[11],inactive
same,outcome,[12],inactive
same,AC50,[13],26.6 µM (active)
O=C(O)C(F)(F)C(F)(F)C(F)(F)C(F)(F)F,outcome,[1],inactive
same,outcome,[2],inactive
same,outcome,[3],inactive
same,outcome,[5],inactive
same,outcome,[6],inactive
same,outcome,[7],inactive
same,outcome,[8],inactive
same,outcome,[9],inactive
same,outcome,[14],inactive
same,outcome,[10],inactive
same,outcome,[11],inactive
same,outcome,[12],inactive
same,outcome,[13],inactive
O=C(O)C(F)(F)C(F)(F)C(F)(F)C(F)(F)C(F)(F)C(F)(F)C(F)(F)C(F)(F)C(F)(F)C(F)(F)C(F)(F)C(F)(F)F,AC50,[1],7.47 µM (active)
same,outcome,[2],inactive
same,outcome,[3],inactive
same,outcome,[4],inactive
same,AC50,[5],26.3 µM (active)
same,outcome,[15],inactive
same,outcome,[6],inactive
same,outcome,[7],inactive
same,outcome,[8],inactive
same,outcome,[9],inactive
same,outcome,[11],inactive
same,outcome,[12],inactive
same,outcome,[13],inactive
O=S(=O)(O)C(F)(F)C(F)(F)C(F)(F)C(F)(F)C(F)(F)C(F)(F)C(F)(F)F,outcome,[1],inactive
same,AC50,[2],46.3 µM (active)
same,AC50,[3],52.4 µM (active)
same,AC50,[5],33 µM (active)
same,AC50,[6],25.8 µM (active)
same,outcome,[7],inactive
same,AC50,[8],21.3 µM (active)
same,AC50,[9],22 µM (active)
same,AC50,[14],71 µM (active)
same,AC50,[11],31.2 µM (active)
same,AC50,[12],63.4 µM (active)
same,AC50,[13],21.3 µM (active)
FC(F)(F)C(F)(F)C(F)(F)C(F)(F)C(F)(F)C(F)(F)C(F)(F)I,outcome,[1],inactive
same,outcome,[2],inactive
same,outcome,[3],inactive
same,outcome,[5],inactive
same,outcome,[15],inactive
same,AC50,[6],10.2 µM (active)
same,outcome,[7],inactive
same,AC50,[8],63.8 µM (active)
same,outcome,[9],inactive
same,outcome,[11],inactive
same,outcome,[12],inactive
same,AC50,[13],12.4 µM (active)
COC(=O)CCC(F)(F)C(F)(F)C(F)(F)C(F)(F)F,outcome,[1],inactive
same,outcome,[2],inactive
same,outcome,[3],inactive
same,outcome,[5],inactive
C=C(C)C(=O)OCC(F)(F)C(F)(F)C(F)(F)C(F)(F)C(F)(F)C(F)(F)C(F)(F)F,outcome,[1],inactive
same,outcome,[2],inactive
same,outcome,[3],inactive
same,outcome,[5],inactive
same,outcome,[15],inactive
same,outcome,[6],inactive
same,outcome,[7],inactive
same,outcome,[8],inactive
same,outcome,[9],inactive
same,outcome,[11],inactive
same,outcome,[12],inactive
same,outcome,[13],inactive
OCC(F)(F)C(F)(F)C(F)(F)C(F)(F)C(F)(F)C(F)F,outcome,[1],inactive
same,outcome,[2],inactive
same,outcome,[3],inactive
same,outcome,[4],inactive
same,outcome,[5],inactive
same,outcome,[6],inactive
same,outcome,[7],inactive
same,outcome,[8],inactive
same,outcome,[9],inactive
same,outcome,[11],inactive
same,outcome,[12],inactive
same,outcome,[13],inactive
CCCCCCCCC(F)(F)C(F)(F)C(F)(F)C(F)(F)C(F)(F)C(F)(F)F,outcome,[1],inactive
same,outcome,[2],inactive
same,outcome,[3],inactive
same,outcome,[5],inactive
same,outcome,[6],inactive
same,outcome,[7],inactive
same,outcome,[8],inactive
same,outcome,[9],inactive
same,outcome,[10],inactive
same,outcome,[11],inactive
same,outcome,[12],inactive
same,outcome,[13],inactive
NC(=O)C(F)(F)C(F)(F)C(F)(F)C(F)(F)F,outcome,[1],inactive
same,outcome,[2],inactive
same,outcome,[3],inactive
same,outcome,[4],inactive
same,outcome,[5],inactive
same,outcome,[6],inactive
same,outcome,[7],inactive
same,outcome,[8],inactive
same,outcome,[9],inactive
same,outcome,[10],inactive
same,outcome,[11],inactive
same,outcome,[12],inactive
same,outcome,[13],inactive
O=S(=O)(OCCOC(F)(F)F)C(F)(F)F,outcome,[1],inactive
same,outcome,[2],inactive
same,outcome,[3],inactive
same,outcome,[5],inactive
same,outcome,[15],inactive
same,outcome,[6],inactive
same,outcome,[7],inactive
same,outcome,[8],inactive
same,outcome,[9],inactive
same,outcome,[10],inactive
same,outcome,[11],inactive
same,outcome,[12],inactive
same,outcome,[13],inactive
FC(F)(F)C(F)(F)C(F)(F)CI,outcome,[1],inactive
same,outcome,[2],inactive
same,outcome,[3],inactive
same,outcome,[5],inactive
same,outcome,[6],inactive
same,outcome,[7],inactive
same,outcome,[8],inactive
same,outcome,[9],inactive
same,outcome,[11],inactive
same,outcome,[12],inactive
same,outcome,[13],inactive
O=C(Cl)C(F)(F)C(F)(F)C(F)(F)C(F)(F)C(F)(F)C(F)(F)C(F)(F)C(F)(F)F,AC50,[6],10 µM (active)
same,outcome,[7],inactive
same,outcome,[8],inactive
same,outcome,[9],inactive
same,outcome,[11],inactive
same,outcome,[12],inactive
same,AC50,[13],29.4 µM (active)
FC(F)(Br)C(F)(F)C(F)(F)C(F)(F)C(F)(F)C(F)(F)Br,outcome,[6],inactive
same,outcome,[7],inactive
same,outcome,[8],inactive
same,outcome,[9],inactive
same,outcome,[14],inactive
same,outcome,[11],inactive
same,outcome,[12],inactive
same,outcome,[13],inactive
O=C(O)C(F)(OC(F)(F)C(F)(OC(F)(F)C(F)(OC(F)(F)C(F)(F)C(F)(F)F)C(F)(F)F)C(F)(F)F)C(F)(F)F (centres undefined),outcome,[1],inactive
same,outcome,[2],inactive
same,outcome,[3],inactive
same,outcome,[5],inactive
same,outcome,[6],inactive
same,outcome,[7],inactive
same,outcome,[8],inactive
same,outcome,[9],inactive
same,outcome,[11],inactive
same,outcome,[12],inactive
same,outcome,[13],inactive
O=C(O)C(F)(F)C(F)(F)C(F)F,outcome,[1],inactive
same,outcome,[2],inactive
same,outcome,[3],inactive
same,outcome,[5],inactive
same,outcome,[6],inactive
same,outcome,[7],inactive
same,outcome,[8],inactive
same,outcome,[9],inactive
same,outcome,[11],inactive
same,outcome,[12],inactive
same,outcome,[13],inactive
Oc1ccc(Nc2ccccc2)cc1,outcome,[10],inactive
FC(F)(F)C(F)(F)C(F)(F)C(F)(F)CCI,outcome,[1],inactive
same,outcome,[2],inactive
same,outcome,[3],inactive
same,outcome,[5],inactive
same,outcome,[6],inactive
same,outcome,[7],inactive
same,outcome,[8],inactive
same,outcome,[9],inactive
same,outcome,[11],inactive
same,outcome,[12],inactive
same,outcome,[13],inactive
